APOBEC3G inh – inhibitors of human APOBEC3G DNA deaminase; Q9HC16; recombinant A3G, ssDNA deamination FAM/TAMRA fluorescence; inhibition, % at 20 µM; hit rate 0.28% among 330,000; AID 493012;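 active means inhibition of at least 40% at 20 µM, with no more than 30% in the related APOBEC3A deaminase screen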
Target sequence (Q9HC16 whole entry, looked up): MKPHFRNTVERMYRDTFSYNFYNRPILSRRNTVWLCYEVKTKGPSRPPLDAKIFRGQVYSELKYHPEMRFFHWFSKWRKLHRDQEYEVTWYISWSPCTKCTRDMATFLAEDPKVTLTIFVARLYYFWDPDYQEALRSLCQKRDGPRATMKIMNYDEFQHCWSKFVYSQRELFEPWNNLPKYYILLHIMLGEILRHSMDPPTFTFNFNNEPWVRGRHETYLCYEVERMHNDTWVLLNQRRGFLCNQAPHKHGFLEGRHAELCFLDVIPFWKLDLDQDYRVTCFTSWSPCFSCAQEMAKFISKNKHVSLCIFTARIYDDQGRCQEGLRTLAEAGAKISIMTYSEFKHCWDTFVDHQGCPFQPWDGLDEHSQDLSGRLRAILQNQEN
NALP1 inh – inhibitors of NALP1 inflammasome in yeast. S. cerevisiae NALP1/ASC/caspase-1 growth, X-gal OD620, 72 h. inhibition, % at 10 µM. hit rate 0.61% among 280,000; in the data active means inhibition mostly above about 24%, no sharp cut-off; inactive means mostly below about 32%
Fh CTSL1 inh – blocks F. hepatica cathepsin L1 in PFM18AAP counter-screen | recombinant F. hepatica cathepsin L1, Z-Leu-Arg-MCA fluorescence | inhibition, % at 5.96 µM | hit rate 0.49% among 300,000 | AID 1906;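 active means inhibition above the mean of all tested compounds plus 3 SD, set per screening campaign, cut at about 17% in these data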
sPLA2-III inh – Blocks human group III sPLA2 activity; Q9NZ20; hit rate 0.56% among 370,000; QFRET BODIPY PC-A2 liposome hydrolysis, fluorescence; inhibition, % at 12.2 µM; AID 743126;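 active means inhibition above mean plus 3 SD of compounds lying within the high and low control bounds, cut at about 19% in these data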
APOBEC3A inh – blocks human APOBEC3A ssDNA deamination; inhibition, % at 20 µM; hit rate 0.41% among 330,000; recombinant A3A, FAM/TAMRA ssDNA deamination fluorescence; P31941;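 active means at least 40% inhibition at 20 µM here, with at most 30% in a related deaminase screen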
Target sequence (P31941 whole entry, looked up): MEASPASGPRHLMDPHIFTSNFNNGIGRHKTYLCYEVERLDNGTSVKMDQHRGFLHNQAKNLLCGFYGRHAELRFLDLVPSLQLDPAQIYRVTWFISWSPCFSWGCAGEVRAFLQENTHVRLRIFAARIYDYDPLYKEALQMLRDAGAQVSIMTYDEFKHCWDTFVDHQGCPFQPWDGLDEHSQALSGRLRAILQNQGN
A number is an active result; 0 = inactive; - = not tested or not shown. Most compounds without a hit are left out; they make up all but 2% or so of the library.

SMILES	APOBEC3G inh	NALP1 inh	Fh CTSL1 inh	sPLA2-III inh	APOBEC3A inh
Cc1ccc(OCc2nnc(SCC(=O)c3ccc(-c4ccccc4)cc3)n2Cc2ccco2)cc1	-	-	-	0	-
CCOc1cc(/C=N/NC(=O)C(C)Sc2ccccc2)ccc1O (stereo not given)	0	0	0	0	0
COc1cccc(CNC(=O)Cn2c(=O)oc3ccccc32)c1OC	0	0	0	0	0
CN(CCNC(=O)CN1CCN(Cc2ccccc2Cl)C1=O)Cc1ccccc1	0	44.6	0	-	0
NCCC(=O)N1c2ccccc2Sc2ccccc21	0	36	0	0	0
CCCCC(=O)NC(c1ccc(C(C)C)cc1)c1ccc2cccnc2c1O (stereo not given)	0	0	0	0	0
O=C(NCS(=O)(=O)c1ccccc1)c1ccccc1	0	0	30	0	0
CCNC(=S)N1CCN(S(=O)(=O)c2cccc(C(F)(F)F)c2)CC1	0	-	0	0	0
C[C@@H]1C(=O)N2N=Cc3ccccc3[C@H]2N2N=Cc3ccccc3[C@@H]12	-	-	-	0	-
CCc1onc(C)c1C(=O)Nc1ccc2c(c1)OCO2	0	0	18.7	0	0
O=C1CCC[C@H]2C[C@H](NCc3ccc(Cl)c(Cl)c3)CC[C@]23CCCN13	-	-	-	0	-
Cc1cc([N+](=O)[O-])nn1CC(=O)NCCCN1CCOCC1	0	0	0	0	0
O=C1CSc2ccc(C(=O)N3CCCC(C(=O)N4CCCN(Cc5ccccc5)CC4)C3)cc2N1 (stereo not given)	-	-	-	0	-
CCCOc1ccc(CSC(=N)N)cc1C(=O)OC	0	0	0	0	0
CC(C)Oc1ccc(Br)cc1/C=N\NC(N)=S	0	0	47	0	0
COc1cc(C(=O)NC2=NCCS2)ccc1OCc1c(C)noc1C	0	0	37.2	0	0
COC(CN(C(=O)CCl)C(C(=O)NC1CCCCC1)c1ccccc1C)OC (stereo not given)	0	0	19.5	0	0
O=C(NCc1ccc(F)c(F)c1)C1C2C=CC3(CN(Cc4ccccc4)C(=O)C13)O2 (stereo not given)	-	-	-	0	-
CCSC1=NCCN1S(=O)(=O)c1ccccc1	0	0	0	0	0
O=C(Nc1nnc(-c2cccs2)o1)c1cccc(Oc2ccccc2)c1	0	38.2	0	0	0
CCOC(=O)c1cc(NC(=O)N(CC)CC)c(C)nc1C	0	37.2	0	0	0
Cc1ccccc1C(=O)NNC(=O)CSc1nc2ccccc2c(=O)[nH]1	0	0	18	0	0
COC(CN(C(=O)CCl)C(C(=O)NC1CCCCC1)c1ccc(Cl)cc1)OC (stereo not given)	0	0	82.5	0	0
O=S(=O)(NCCN1CCOCC1)c1cccs1	0	0	0	0	0
CCCCCCCn1c2c(c(=N)c3c1CCC3)CCCC2	-	0	-	0	-
SMILES	APOBEC3G inh	NALP1 inh	Fh CTSL1 inh	sPLA2-III inh	APOBEC3A inh
CCCCOc1ccc(S(=O)(=O)N2CCN(c3ccc(N4CCN(CC)CC4)nn3)CC2)cc1	0	-	18.0	0	0
CCN(CC)C(=O)C1CCCN(c2ccc([N+](=O)[O-])cc2)C1 (stereo not given)	0	34.8	0	0	0
O=C(CC1NC(=O)NC1=O)Nc1ccc(Cl)cc1 (stereo not given)	0	38.0	0	0	0
O=C1C(SCCO)=C(SCCO)C(=O)c2ccccc21	73.3	-	78.6	0	0
CN1CCN(c2nc(-c3cccc([N+](=O)[O-])c3)nc3ccccc23)CC1	0	39.3	0	0	0
O=C(N[C@@H](Cc1ccccc1)C(=O)NC1CCCCCC1)c1ccco1	0	40.9	0	0	0
COc1ccc(OC)c(S(=O)(=O)N2CCCCC2C(=O)N2CCN(CCO)CC2)c1 (stereo not given)	-	-	-	0	-
CCC(C)c1ccc(OCCn2ccnc2)cc1 (stereo not given)	0	53	0	0	0
CS(=O)(=O)OC12CCCN(C1)/C(=C/c1ccc(Cl)cc1)C2 (stereo not given)	-	-	-	0	-
NC(=O)c1ccccc1NC(=O)Nc1cccc2ccccc12	0	0	0	0	0
COC(=O)[C@]12C[C@H](CC(=O)NCc3cccc(C(F)(F)F)c3)C(=O)N(CCC3=CCCCC3)C1=C[C@H](C1CCCC1)O[C@@H]2C	-	-	-	0	-
CNc1nc(Cl)nc(NC(C)(C)C)n1	0	0	0	0	0
CCN(CC)C(=O)CC[C@H]1CC[C@]2(CCCN(Cc3cccnc3)C2)O1	-	-	-	0	-
Cc1cc(N2CCC[C@@H]2C)nc2ccccc12	-	-	-	0	-
O=C(/C=C/Nc1ccc(F)cc1)c1ccc(Br)cc1	0	0	0	0	0
COc1ccc(S[C@]2(C(=O)N3CCN(C(C)=O)CC3)CC(=O)N(S(=O)(=O)c3ccc(F)cc3)[C@@H]2c2ccc(OC)cc2)cc1	-	-	-	0	-
Cc1cc(C)cc(NC(=O)OC2CC3CC2[C@H]2CCCCN2[C@H]3C)c1 (stereo not given in full)	-	-	-	0	-
CCOc1ccc(CCNC(=O)c2cc3ccsc3n2C)cc1OC	-	-	-	0	-
COc1cccc(OC)c1C(=O)OCCCOC(=O)c1c(OC)cccc1OC	0	28.5	0	0	0
COc1ccc(C(=O)Nc2ccccc2C(=O)N2CCCCCC2)cc1OC	0	0	0	0	0
O=C(CCl)Nc1cccc(S(=O)(=O)N2CCCCCC2)c1	0	0	78.0	0	0
O=C(CCN1CCC(c2ccccc2)C1)c1ccccc1 (stereo not given)	0	23	0	-	0
Cc1cccc(C)c1OCC(O)CN1CCC(CN2C(=O)c3cccc4cccc(c34)C2=O)CC1 (stereo not given)	0	42.6	0	0	0
O=C(NCc1ccc2c(c1)OCO2)c1ccc(COc2cccc(Cl)c2)o1	0	0	22	0	0
O=C1/C(=C/c2ccccc2)CCCc2ccccc21	0	57.2	0	0	0
SMILES	APOBEC3G inh	NALP1 inh	Fh CTSL1 inh	sPLA2-III inh	APOBEC3A inh
Cc1cc(C)c(NS(=O)(=O)c2ccc(Cl)c(C(=O)O)c2)c(C)c1	0	0	0	0	0
CCOC(=O)/C(C#N)=N\Nc1cc(Cl)ccc1OC	0	0	32	0	0
O=S1(=O)C[C@@H](O)[C@@H](Nc2ccccc2)C1	0	0	0	0	0
CCCOC(=O)c1ccc(NC(=O)/C=C/c2cccs2)cc1	0	61	0	0	0
NC(N)=N/N=C/c1ccc(OCc2ccccc2Cl)cc1	0	28.1	0	0	0
CCN(C(=O)CSc1nnc(-c2cccnc2)n1Cc1ccco1)c1ccccc1	-	-	-	0	-
O=C1C2C3C=CC(C3)C2C(=O)N1c1nccs1 (stereo not given)	0	0	0	0	0
CCOc1ccccc1NC(=O)C(CC(C)C)NC(=O)C1CCC(C)CC1 (stereo not given)	0	43	0	0	0
CC(C)Cn1c(-c2ccncc2)n[nH]c1=S	0	0	0	0	0
CC1CCc2c(C(=O)Nc3ccc(N4CCOCC4)cc3)csc2C1 (stereo not given)	0	27.2	0	0	0

Screens from PubChem.
